From PubChem BioAssay
An excerpt weighted towards active compounds, which were near 2.8% of everything screened.
IP6K1 inhibitor = Primary qHTS assay for small molecule inhibitors of Inositol hexaphosphate kinase 1 (IP6K1). Inositol hexakisphosphate kinase 1 (Homo sapiens), Q92551. IP6K1 kinase, ADP-Glo luminescence, 2 h; active compounds read low. activity change, % (series mostly up to about 58 µM). 140,000 tested, 0.81% active; in the data active = activity change below about -25%
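ADP-Glo luminescence measures ADP made by human IP6K1 during a 2 h RT reaction with ATP/IP6 (mix at 1.3 mM/130 uM); top library doses 57.5 and 19.1 uM final.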
SNCA expr inh = Primary qHTS assay for inhibitors of alpha-synuclein gene (SNCA) expression; HEK-293 SNCA-luciferase knock-in, luminescence, 24 h; Potency, µM (top dose mostly 57.2 µM), usual class: inhibitors; AID 1671194, 2021; 140,000 tested, 0.17% active; note: nearly all actives have a fitted effect of over 45% in size
SNCA viab count = GF-AFC viability counterscreen for inhibitors of alpha-synuclein gene (SNCA) expression; HEK-293-SNCA-luc viability, GF-AFC fluorescence, 24 h; Potency, µM (doses to about 57.1 µM), hits mostly cytotoxic; 150,000 tested, 0.12% active; note: nearly all actives have a fitted effect of over 30% in size
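HEK-293-SNCA-luc cells (1500/well) plated 24 h, then exposed 24 h to a dilution series; GF-AFC added 30 min at 37C, fluorescence 405/540 nm; normalised to medium-only and DMSO wells, Hill fit.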
KDM5B inhibitor = Primary screen for KDM5B Histone Demethylases FDH-coupled qHTS; 220,000 tested, 2.6% active; Potency, µM (titrated, usually from 57.7 µM), actives largely listed as inhibitors; KDM5B demethylase, FDH-coupled NADH fluorescence (FDH is formaldehyde dehydrogenase); note: nearly all actives have a fitted effect of over 70% in size
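Here, H3K4me3 peptide (12.5 µM in substrate mix) is demethylated by KDM5BΔAP, 200 nM final, after 10 min compound exposure. Formaldehyde product is coupled through FDH (0.25 U/mL in mix) to NADH fluorescence; 30-min ΔRFU feeds dose-response curves.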
A number is an active result; n = inactive; u = inconclusive; x = not tested or not shown; ! = not active in a repeat. Unless noted, calls come from the whole dose curve; as a rule, active = well fitted curve in the direction sought with a large enough effect; inconclusive = small, poorly fitted or top-dose-only effect, or another doubt; inactive = no such curve, though single readings can be large; an effect the other way counts as inactive or inconclusive.

SMILES | IP6K1 inhibitor | SNCA expr inh | SNCA viab count | KDM5B inhibitor
NS(=O)(=O)c1ccc(CNc2nccc(-c3cccnc3)n2)cc1 | n | u | n | 32µM
COCCNC(=O)C(NC(=O)c1ccc(OC)cc1)C1CCN(C(=O)c2ccccc2)CC1 (configuration not stated) | n | n | n | n
CCS(=O)(=O)c1ncc(Cl)c(C(=O)Nc2ccccc2)n1 | n | 2.2µM | 7.1µM | u
CC1(C(=O)NC2CCC2)CN(Cc2ccccc2)Cc2ccc(N3CCOCC3)nc21 (configuration not stated) | n | n | u | 35.5µM
CCOc1ccc(NC(=O)c2cc3c(N4CCSCC4)nc(C)cn3n2)cc1 | n | n | n | 3.98µM
Cc1ccc(NC(=O)c2cc3n(n2)CC(c2ccc4c(c2)OCO4)OC3)cc1F (configuration not stated) | n | n | n | 22.4µM
Fc1ccc(Cc2nc3nccc(-c4ccsc4)n3n2)cc1 | n | n | n | 25µM
CN(Cc1ccc(C(F)(F)F)cc1)Cc1ccccc1C(F)(F)F | n | n | n | n
COc1ccc(NCc2nnc3n2CCCCC3)c(OC)c1 | n | n | n | n
CCCn1nc(C(=O)Nc2nc(-c3ccc(OC)cc3)c(C)s2)c2ccccc2c1=O | x | x | x | n
COc1ccccc1N1CCN(S(=O)(=O)c2c(C)sc3ncn(CC(=O)Nc4ccc(C(F)(F)F)cc4)c(=O)c23)CC1 | n | n | n | n
COCCN1C(=O)[C@H]2CN(Cc3cc(Br)ccc3OC)C[C@H]2C1=O | n | n | n | n
O=C(N[C@H]1CCN2C(=O)c3cc(-c4ccc(F)cc4F)ccc3NC(=O)[C@H]12)C1CCCC1 | n | n | n | n
COc1cncc(Nc2ncc(-c3cccc(N(C)C)c3)c3c2OCC3)c1 | n | u | n | 32µM
CCN1CCN(C(=O)c2ccc(-c3nnc4ccc(NC(=O)C5CC5)cn34)cc2)CC1 | n | n | n | 28µM
COc1ccccc1N1CCN(C(=O)c2cc3c(=O)n(Cc4cccs4)ccc3nc2C)CC1 | n | n | n | u
O=S(=O)(Nc1ccc(Cl)cc1)c1cccc(S(=O)(=O)c2ccc(Cl)c(Cl)c2)c1 | n | u | n | n
Cn1cc(CN(CCO)Cc2cccs2)c(-c2cccc(Cl)c2)n1 | x | x | x | n
O=C(c1ccc2c(c1)OCO2)N1CCC2(CC(c3cccc(C(F)(F)F)c3)=NO2)C1 (configuration not stated) | n | n | n | u
Cc1ccc2c(C(=O)N3CCOCC3)cc(NC(=O)C3CCC3)cc2n1 | n | n | n | 22µM
Cc1cccc(C)c1NC(=O)Cn1c(=O)n(CC2CCC(C(=O)NCCc3ccccc3)CC2)c(=O)c2ccccc21 (configuration not stated) | n | n | n | u
COc1ccc(-c2nccc3c(=O)cc(N4CCN(C)CC4)oc23)cc1OC | n | n | n | n
COc1ccccc1N1CCN(C(=O)CCc2conc2-c2cccc(F)c2)CC1 | n | u | n | n
Cc1ccc(CS(=O)(=O)N[C@@H]2CN(c3ncccn3)C[C@H]2CN(C)C)cc1 | n | n | n | u
Cc1cccc(CN2CCCC3(CCN(C(=O)Cc4cccnc4)C3)C2=O)c1 (configuration not stated) | n | n | n | n
SMILES | IP6K1 inhibitor | SNCA expr inh | SNCA viab count | KDM5B inhibitor
COCCNc1ncccc1-c1noc([C@@H]2CCCN2CC(C)(C)C)n1 | n | n | n | 35.5µM
Fc1ccccc1-c1cnc2n[nH]c(-c3ccc4c(c3)OCO4)c2n1 | n | u | n | u
CCC(=O)Nc1ccc(-c2c(-c3cc(OC)cc(OC)c3)nn(-c3ccc(C)cc3)c2OC(C)=O)cc1 | n | n | n | 28.2µM
COCCCNC(=O)N1CCCCCCNC(=O)[C@@H]2C[C@@H](c3nc(-c4cccnc4)no3)C[C@@H]21 | n | n | n | n
CC1(C(=O)NCC2CC2)CCCc2cnc(NCc3ccccc3)nc21 (configuration not stated) | n | u | n | 35µM
COCCNC(=O)c1ccc2c(c1)N(C)C(CC(=O)NCC(C)C)CO2 (configuration not stated) | n | n | n | u
COCCCNC(=O)c1ccc2c(c1)n(Cc1ccccc1)c(=O)c1ccnn12 | n | n | n | u
CN1CCN(CCNC(=O)c2ccc(-c3ccc(N4CCCCCC4)nc3)cc2)CC1 | n | n | n | 22µM
O=C(NC1CCCc2c1[nH]c1ccccc21)c1n[nH]c2c1CCCC2 (configuration not stated) | n | n | n | 14µM
Cc1ccc2oc(C(=O)N[C@H]3COC[C@H]3Cc3cc(C)no3)c(C)c2c1 | n | n | n | 15.8µM
Cc1cccc(N2CCN(C(=O)c3noc(-c4ccc[nH]c4=O)n3)CC2)c1C | n | n | n | 28µM
COC(=O)c1cc(OC)cc(OC)c1C(=O)c1c(OC)cc2c(c1O)C1CCC(O)C(C)(O2)O1 (configuration not stated) | n | x | n | x
CCOc1ccc(C(=O)N2CCC3(CC2)CN(c2ncccn2)CC3CO)cc1 (configuration not stated) | n | n | n | 25.1µM
CN(C)CCNC(=O)c1cc2cn(C3CC3)cc2s1 | n | n | n | 13µM
Cc1ccc(-c2ccc(C=O)cc2)cc1Cl | n | n | n | 50µM
CCC1C(=O)N(C)c2cnc(Nc3ccc(C(=O)NC4CCC(N5CCN(CC6CC6)CC5)CC4)cc3OC)nc2N1C(C)C (configuration not stated) | n | x | 24µM | x
C=CCNC(=O)c1cnn2ncccc12 | n | n | n | 31.6µM
CCN(CCCNC(=O)c1cc(-c2cccnc2)nc2ccccc12)c1cccc(C)c1 | x | x | x | n
COc1ccc(CN2CCCn3nc(C)c(-c4ccccc4Oc4ccccc4)c32)cc1O | n | 6.31µM | u | u
CN1C[C@@H]2CC[C@H](CC1=O)N2C(=O)c1cnn2cc(CCO)cnc12 | n | n | n | 32µM
OCCC1CCN(c2ccc(-c3nc(CCCc4ccccc4)no3)cn2)CC1 | n | n | n | n
CC(C)c1noc(-c2cn(C3CCN(C(=O)c4ccccc4Cl)CC3)nn2)n1 | n | n | n | u
Cc1ccc(C#N)c(NCc2cccnc2N2CCN(c3ccccn3)CC2)n1 | n | n | n | 28µM
COc1ccc(S(=O)(=O)NCC2CCCN(Cc3ccc(-c4ccco4)cc3)C2)cc1 (configuration not stated) | n | n | n | 28.2µM
O=C(NCc1ccc(Cl)cc1)c1cccn2cncc12 | n | n | u | u
SMILES | IP6K1 inhibitor | SNCA expr inh | SNCA viab count | KDM5B inhibitor
CNC(=O)c1cc(-c2ccccc2F)cc2c1OCCN2Cc1cccnc1 | n | n | u | 40µM
COc1ccc(CNC(=O)C[C@@H]2c3nc(NC(=O)c4c(F)cccc4F)sc3C[C@@H]3[C@](C)(CO)[C@H](O)CC[C@]32C)cc1 | n | n | n | 28µM
Nc1cc(N2CC[C@@H](N3CCN(CCc4ccccc4)CC3)[C@H](O)C2)nc(N)n1 | n | n | n | 4.47µM
CC(C)C[C@@H]1N[C@H](C(=O)O)Cc2cn(Cc3nccn3C)c3cccc1c23 | n | n | n | 32µM
COc1cc2c(NC3CCN(C(C)C)CC3)nc(N3CCC(F)(F)CC3)nc2cc1OCCCN1CCCC1 | n | x | 23.8µM | x
CCOc1ccc(C(=O)NC2(C(=O)OC)CCCCC2)cc1OC | x | x | x | n
CC(NC(=O)C1CCC1)C(=O)N1CCN(c2ccccn2)CC1 (configuration not stated) | n | n | n | 22.4µM
COc1cc2ncc(C#N)c(Nc3cc(OC)c(OC)c(OC)c3)c2cc1OC | x | x | x | n
Cc1cc(-c2nc3ccncc3[nH]2)c(C)o1 | n | n | n | 31.6µM!
